KDM5B inhibitor: Primary screen for KDM5B Histone Demethylases FDH-coupled qHTS | Lysine-specific demethylase 5B (Homo sapiens), Q9UGL1 | KDM5B demethylase, FDH-coupled NADH fluorescence (FDH is formaldehyde dehydrogenase) | Potency, µM (highest dose often 57.7 µM), hits mostly inhibitors | 220,000 compounds, 2.6% hits | AID 1347165, 2019; active = well fitted inhibition curve with a large enough effect; also: 0% is about no effect; nearly all actives have a fitted effect of over 70% in size
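KDM5BΔAP (200 nM final) in 50 mM HEPES pH 7.5, 0.01% Tween-20 was preincubated 10 min at RT with compound over a concentration range. Substrate mix (H3K4me3 12.5 µM, α-KG 25 µM, Fe²⁺, ascorbate, NAD⁺, FDH) was added, and NADH fluorescence change over 30 min gave dose-response curves.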
Active calls of the source: *; i = inactive; ! = not confirmed by another sample. Only a selection was taken, and hits are over-represented in it overall. Potency is read from the fitted curve at half-maximal effect.

SMILES	KDM5B inhibitor
CN(C)C(=O)c1ccc2c(c1)N(C)C(CC(=O)Nc1ccc[nH]c1=O)CO2 (stereo not given)	i
COc1ccc(CNC(=O)c2cc3c(N4CCCC4)nc(C)cn3n2)c(OC)c1	28.2µM*
CCc1ccc2c(Cl)c(C(=O)NC(C)c3ccncc3)sc2c1 (stereo not given)	i
CN(Cc1ccccc1)C(=O)CCNC(=O)Nc1ccccc1	i
O=C(Nc1ccc(F)cc1F)N1CCN(c2ccc(Cl)c(Cl)c2)CC1	i
NC(=O)c1cccc(-c2ncc3c(n2)OCCN(Cc2ccc(F)cc2F)C3=O)c1	i
CC(C)C[C@H]1COc2cccc(F)c2S(=O)(=O)N1Cc1cn(Cc2ccc(Cl)cc2)nn1	i
CCc1ccc2[nH]c(C(=O)Nc3ccc(Br)c(C)n3)cc2c1	i
CC(=O)N1CCN(c2nc(-c3c(C)noc3C)cc3cc(C(C)C)oc23)CC1	i
COC(=O)c1cccc2c1CCCN2C(=O)c1cnc2c(cnn2C(C)C)c1	i
CCC1CCCCN1C(=S)NC(=O)c1cccc([N+](=O)[O-])c1 (stereo not given)	i
COc1cccc(/C=C2\Oc3cc(OC(=O)C(C)(C)C)ccc3C2=O)c1	i
COCC(C)NC(=O)c1ccc(OC)c(S(=O)(=O)NC(C)C)c1 (stereo not given)	i
COc1ccc(-c2nc(N3CCOCC3)cc3c2CN(Cc2ccccc2)C3=O)cn1	35.5µM*
Cn1ncc(N2CCC(NC(=O)Cc3ccc(F)cc3)CC2)cc1=O	i
COc1ccccc1C(=O)N1CCN(c2cc(-c3ccccc3)[nH]n2)CC1	i
Cc1nc2c(c(=O)[nH]1)C(c1cc(F)cc(F)c1)CC(=O)N2 (stereo not given)	i
Cc1cccc(N2CCN(C(=O)CS(=O)(=O)c3cccc4nsnc34)CC2)c1C	i
Cc1ccoc1C(=O)N[C@@H]1CN(c2ncccn2)C[C@H]1CO	25.1µM*
CCCN1C(SCC(=O)Nc2ccc(OC)c(OC)c2)=NS(=O)(=O)c2ccccc21	i
O=C(CCc1ccc(F)cc1)N1CCC(c2nc3ccccc3s2)CC1	i
Cn1c(=O)c2c(-c3ccc(F)cc3)n(CCCO)cc2n(C)c1=O	i
O=C1NN=C(c2ccncc2)C12CCN([S+](=O)([O-])c1cccc(C(F)(F)F)c1)CC2	i
O=C(CC1CCN(C(=O)NC2CCCCC2)C1)NCc1ccccc1 (stereo not given)	i
CSc1ccc(-c2nc(CN3CCN(C(C)=O)CC3)c(C)o2)cc1	20µM*
SMILES	KDM5B inhibitor
CCCn1c(SCC(=O)Nc2ccc(Cl)cc2)nc(O)cc1=O	i
O=C(NCc1ccc(-c2csnn2)cc1)C1CC1	i
CN(C)C[C@@H]1CN(c2ccncn2)C[C@H]1NC(=O)c1nccc2ccccc12	i
O=C(O)CN1CCN(Cc2ccc(OCCc3ccccc3)cc2)CC1=O	25.1µM*
O=C(Nc1cccc(S(=O)(=O)N2CCCC2)c1)c1cc(=O)c2ccccc2o1	i
Cc1noc2c(NCc3cnccn3)cc(-c3ccc(Cl)cc3)nc12	i
COc1ccc(N2Cc3c(ncnc3N3CCOCC3)N(C)CC2=O)cc1	i
O=C(NCC(F)F)c1cc(Br)cn2ccnc12	39.8µM*
O=C(c1cnc2ccccn12)N1CCc2c(nc(-c3ccccc3)[nH]c2=O)C1	i
CC(=O)N1CCCN(c2cc(Cl)nc3ccnn23)CC1	i
CN(C)S(=O)(=O)N1CCc2c(nc3cc(-c4ccccc4)[nH]n3c2=O)C1	22.4µM*
O=C(c1ccccc1)N1CCC(N2CCOCC2=O)CC1	i
Cc1ccc(NC(=S)N2CCCCCC2)cc1	i
Cn1c(Cn2cccn2)nnc1C1CC(NC(=O)c2sccc2N)C1 (stereo not given)	15.8µM*!
COCCn1cc2c3c(cccc31)CN(C(=O)COc1cccc(C)c1)CC2	31.6µM*
CC1(C)NC(=O)N(CCC(=O)N2CCc3c(nc4cc(-c5ccccc5)[nH]n4c3=O)C2)C1=O	28.2µM*
COCCn1c(CO)nnc1C1CC(NC(=O)c2cn3ccsc3n2)C1 (stereo not given)	i
CCOC(=O)CNC(=O)C1(C)CCC(=O)N1Cc1ccccc1Cl (stereo not given)	i
N#Cc1cccc(CN2CCc3nc(C(=O)Nc4cccc(C(F)(F)F)c4)oc3CC2)c1	35.5µM*
COc1cccc(NC(=O)C2CCN(S(=O)(=O)c3cc(-c4noc(C)n4)ccc3C)CC2)c1	i
O=C(NCCc1csc(-c2ccc(F)cc2)n1)c1ccc(Br)o1	i
O=C(Nc1cccc(-c2ccc(N3CCOCC3)nn2)c1)Nc1cccc(C(F)(F)F)c1	i
O=C1c2cnc(-c3ccoc3)nc2OCCN1Cc1ccc(F)cc1F	35.5µM*
COc1ccc(CNC(=O)C2CCC(CNc3c(N4CCC(C)CC4)c(=O)c3=O)CC2)cc1 (stereo not given)	i
COc1ccc(CCC(=O)NC(C)c2cccs2)cc1OC (stereo not given)	i
SMILES	KDM5B inhibitor
CCc1cc(=O)n(CC(=O)Nc2cccc(C(C)=O)c2)c(-c2cccc(F)c2)n1	i
Cc1ccc2nc(NCC(=O)OC(C)C)nc(-c3ccccc3)c2c1	i
CC(C)CNC(=O)c1ccc2c(c1)C1(CCN(C)C1)CN2CC1CCOCC1 (stereo not given)	35.5µM*
Cc1nn2c(c1-c1ccccc1Oc1ccccc1)N(C(=O)COc1ccccc1)CCC2	i
Cc1ccc(NC(=O)C2CCC(C)CC2)cc1 (stereo not given)	i
N#CCCCCOC(=O)c1ccc(Oc2ccc(C(=O)OCCCCC#N)cc2)cc1	i
COc1ccc(C2Cn3nnc(-c4noc(-c5ccccc5Cl)n4)c3CO2)cc1 (stereo not given)	i
COCCNC(=O)c1nc(-c2cccnc2)c2cnccn12	i
O=C(Nc1cccc(C(F)(F)F)c1)c1nc2c(o1)CCN(Cc1nccs1)CC2	i
COc1ccc(-c2nc(CN3CCC(C(=O)NCCCN4CCN(c5ccccc5F)CC4)CC3)c(C)o2)cc1OC	i
CN(C)c1ccc(/C=N/NC(=O)c2ccn(C)n2)cc1	i
Cc1nccn1CC(=O)NCC1CCN(c2cc(-c3ccc(Cl)cc3)[nH]n2)CC1	i
COC[C@@H]1CN(c2cnccn2)C[C@H]1C(=O)Nc1ccc(OC)nc1	25.1µM*
CN(C)CCCn1c(=O)n(C)c(=O)c2[nH]cnc21	i
COCCO[C@H]1C(=O)N(C2CCN(C(=O)c3ccc(OC)nc3)CC2)[C@H]1c1ccncc1	i
COc1ccc(-c2nc(-c3c(C)noc3C)cc3cc(C(C)C)oc23)cn1	28.2µM*
CCC1Oc2ccc(NC(=O)Cc3ccc(OC)cc3)cc2CN(Cc2ccc(OC)cc2)C1=O (stereo not given)	i
Clc1cccc(-c2cnc([C@@H]3COCCN3Cc3ccccc3)[nH]2)c1	i
O=C1COCC2(CN1Cc1cccc(OC(F)(F)F)c1)CN(C(=O)Cc1cccnc1)C2	i
OC[C@@H]1CN(Cc2ccco2)C[C@H]1c1ccncc1	i
CCC(C)NC(=O)c1ccccc1NS(=O)(=O)c1ccc(F)c(C(=O)O)c1 (stereo not given)	i
CCCC(=O)c1ccc(O)cc1	i
Cc1ccc(C2Cn3nnc(-c4noc(-c5cc(Cl)ccc5F)n4)c3CO2)cc1 (stereo not given)	i
O=C(NCCc1csc2nc(-c3ccccc3F)nn12)c1ccco1	i
COc1cccc(CN2CCc3nn(C)c(=O)n3CC2)c1OC	i
CCOc1ccc(-c2cc3c(=O)n(CC(=O)NCc4ccccc4)ccn3n2)cc1	i

Assay outcomes (PubChem)
